The text below walks through data of PubChem BioAssay AID560 (The Scripps Research Institute Molecular Screening Center, 2006).

Hit rate of the full screen: of about 65,000 compounds, about 980 (1.5%) were called active. Many of the other results were omitted from the sample, so actives are more common in it than they were. A number with no mark means an inactive call.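 Rule for the calls: active = activation above the mean of all tested compounds plus 3 SD (cut at about 49% in these data); inactive = the rest.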

The target of this experiment is Nuclear receptor ROR-alpha (Homo sapiens) (UniProt P35398). Put plainly: RORA ligand-binding domain transcriptional activation – cell-based, luminescence, primary screen (AID 560).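 Note: 0% = DMSO-treated RORA cells and 100% = added signal equal to DMSO minus mock-transfected cells.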 The settings on record: CHO-K1 Gal4-RORA LBD luciferase reporter, at 10 µM, hits give high values, percent increase over mock-subtracted basal signal.
Nuclear receptor ROR-alpha (Homo sapiens), sequence (P35398 whole entry, looked up, the tested form may be a part): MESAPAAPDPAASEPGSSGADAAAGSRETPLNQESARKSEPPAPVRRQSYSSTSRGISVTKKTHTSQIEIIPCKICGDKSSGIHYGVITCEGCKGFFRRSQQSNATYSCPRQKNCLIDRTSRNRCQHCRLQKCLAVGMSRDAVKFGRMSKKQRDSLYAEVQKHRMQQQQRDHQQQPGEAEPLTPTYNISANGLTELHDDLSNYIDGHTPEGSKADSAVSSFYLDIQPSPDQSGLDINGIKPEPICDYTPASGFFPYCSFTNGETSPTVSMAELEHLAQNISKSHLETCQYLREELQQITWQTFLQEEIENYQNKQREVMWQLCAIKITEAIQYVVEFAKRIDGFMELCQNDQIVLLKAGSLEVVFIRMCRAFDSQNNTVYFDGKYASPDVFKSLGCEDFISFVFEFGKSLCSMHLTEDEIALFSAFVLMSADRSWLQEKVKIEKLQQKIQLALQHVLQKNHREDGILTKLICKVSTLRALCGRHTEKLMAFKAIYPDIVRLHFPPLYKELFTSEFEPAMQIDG
Consider `CCc1ccc(N2CC(C(=O)NC3=NCCS3)CC2=O)cc1` (stereo not given), for which the activation is -23.3%.
In the case of `O=C1CCCC2=C1C(c1cccs1)n1nc(SCc3ccccc3)nc1N2` (stereo not given) it was -13.1%.
To `CC(=O)c1c(N)n(C)c(=O)n(C)c1=O` belongs -5.2%; to `Cc1cc(NC(=O)c2cc(-c3cccs3)on2)nn1Cc1ccc(Cl)cc1`, 27.5%; to `O=C(CN1C(=O)COc2ccccc21)NCCN1CCc2ccccc2C1`, 20.9%.
To `COC(=O)c1ccc(NC(=O)c2ccco2)cc1` belongs 77.4% (active); to `O=C(C1CCCO1)N1CCC(c2nc3ccccc3[nH]2)CC1` (stereo not given), -13.4%.
On to `COc1ccc(-n2c(SC)nc(O)cc2=O)cc1`, for which the activation was -8.4%.
Take `N#C/C(=C1\CCCN1)c1nc(-c2ccccc2)cs1`: the activation was 6.4%.
In the case of `O=C(Nc1nnc(CCc2ccccc2)s1)C1CCCO1` (stereo not given) it was 0.2%.
As to `Cn1c(SCc2nc3ccccc3s2)nnc1-c1ccc2c(c1)OCO2`, the activation was 37.8%.
For the molecule `Cc1ccc(C(=O)N2CCN(C3CCCCC3)CC2)s1`, the activation is -13.8%.
`Nc1ccc(-c2nnc(-c3ccc(-c4ccccc4)cc3)o2)cc1`: the activation was 60.7% (active).
In the case of `Cn1c(=O)c(C(=O)Nc2ncccn2)c(O)c2ccccc21`, the activation was 61% (active).
Consider `COc1ccc(OC)c(N=Cc2c(O)[nH]c3ccccc23)c1`, for which the activation was -14.1%.
With `CC(=O)Oc1ccc(C(=O)Nc2nccs2)cc1`, the activation is 61% (active).
In the case of `Cc1ccc(S(=O)(=O)C2(S(=O)(=O)c3ccc(C)cc3)CCCC2)cc1` it was 36.3%; in that of `CC(C)C(=O)Nc1cccc(C(=O)Nc2ccc3c(c2)OCO3)c1`, 31.6%; in that of `COc1ccc(N2CCN(C(=O)CSc3ncnc4c3cnn4-c3ccc(OC)cc3)CC2)cc1`, -12.8%.
In the case of `COc1ccc(-c2noc(-c3cccc(OC)c3OC)n2)cc1OC`, the activation was 89.8% (active).
To `O=C(C1CCN(S(=O)(=O)Cc2ccccc2)CC1)N1CCCc2ccccc21` belongs 12.2%; to `CCN(C(=O)CSc1ncn[nH]1)c1cccc2ccccc12`, -6.5%; to `CC1CCC(NC(=O)c2ccc(N3CCCC3=O)cc2)CC1` (stereo not given), 61.7% (active).
In the case of `Cn1nnc2cc(C(=O)NCCC3=CCCCC3)ccc21` it was 18.1%.
In the case of `CCNC(=O)CN(c1ccc(C)cc1)S(=O)(=O)c1ccc(SC)cc1`, the activation is -24%.
To `O=C(Nc1nncs1)c1ccccc1NS(=O)(=O)c1cccs1` belongs 2.5%.
To `Cc1ccc(C(=O)NC2CCN(C(=O)N3CCOCC3)CC2)cc1` belongs -4.3%; to `OCCCN1c2ccccc2Nc2nnc(-c3ccccc3)cc21`, 56.8% (active).
For `CCOC(=O)c1c(C)[nH]c(C(=O)COc2ccc3c(c2)OCO3)c1C`, the activation was 28.3%.
In the case of `COc1cccc(OCC(=O)Nc2ccccc2C(N)=O)c1` it was 1.9%; in that of `COc1cc(OC)c(C(=O)Nc2ccc(N(C)C)cc2)cc1OC`, 58.1% (active).
To `CCn1c(SCCC(C)C)nnc1-c1c[nH]c2ccccc12` belongs 8.7%; to `O=C(c1ccco1)N(Cc1nc2ccccc2c(=O)[nH]1)C1CCCC1`, -21.9%.
Turning to `CC(C)CC(=O)N=C1SC2CS(=O)(=O)CC2N1CCc1ccccc1` (stereo not given), the activation is -3.3%.
To `O=c1/c(=C/c2ccc(CNS(=O)(=O)c3ccccc3)o2)sc2n1CCN=2` belongs -17.5%.
For the molecule `C=CCOC(=O)C1=C(C)OC(N)=C(C#N)C1c1ccc(F)cc1` (stereo not given), the activation was -35.4%.
Turning to `COc1ccc(NC(=O)c2ccc(OC)cc2)cc1`, the activation is 25.7%.
In the case of `COC(=O)c1c(NC(=O)c2cccs2)sc2c1CCCC2`, the activation is 19.4%.
For `COc1cc(C2C(C#N)=C(N)Oc3n[nH]c(-c4ccccn4)c32)cc(OC)c1OC` (stereo not given), the activation is 7.4%.
In the case of `O=C(COc1ccccc1)N1CCc2ccccc2C1` it was 18.5%.
